Assay results taken from PubChem BioAssay.
Unmarked numbers belong to inactive results. Activity calls are given as the source filed them. Cut-off read from the data, not from the text of the source, unless noted: active = inhibition above about 42%; inactive = the rest.

How the values were obtained:
[1] = StAR promoter reporter inhibitors, counter-screen for LRH-1 inverse agonist project, cell-based, luminescence, high throughput (AID 651611; in the data active = inhibition above about 28%); details: StAR promoter luciferase reporter counterscreen, at 3.6 µM, active compounds read high
[2] = biological target: Nuclear receptor subfamily 5 group A member 2 (Homo sapiens) (UniProt O00482); experiment: NR5A2 activity suppression in reporter cells – cell-based, luminescence, confirmation (AID 651613); details: cell-based LRH-1 luciferase reporter, inverse agonism; at 3.6 µM; active compounds read high;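 note: HEK293T cells co-transfected with LRH-1 and StAR promoter luciferase reporter; 0% = vehicle wells and 100% = parental cells lacking receptor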
Nuclear receptor subfamily 5 group A member 2 (Homo sapiens), sequence (O00482 whole entry, looked up): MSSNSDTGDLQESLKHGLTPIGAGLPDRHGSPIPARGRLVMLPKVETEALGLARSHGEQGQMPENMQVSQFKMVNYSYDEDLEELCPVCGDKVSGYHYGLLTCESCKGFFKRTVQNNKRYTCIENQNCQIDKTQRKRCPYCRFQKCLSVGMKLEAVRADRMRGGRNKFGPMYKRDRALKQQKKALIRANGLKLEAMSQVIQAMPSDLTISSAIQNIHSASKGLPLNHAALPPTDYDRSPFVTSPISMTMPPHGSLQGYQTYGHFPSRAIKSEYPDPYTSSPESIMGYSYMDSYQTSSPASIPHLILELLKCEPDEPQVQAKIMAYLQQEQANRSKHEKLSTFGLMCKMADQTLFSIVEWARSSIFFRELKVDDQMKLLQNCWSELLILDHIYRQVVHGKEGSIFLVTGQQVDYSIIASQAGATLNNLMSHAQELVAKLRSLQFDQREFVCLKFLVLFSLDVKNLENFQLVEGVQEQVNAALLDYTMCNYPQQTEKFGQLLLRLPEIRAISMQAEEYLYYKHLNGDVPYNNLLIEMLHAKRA

[3] = biological target: Steroidogenic factor 1 (Homo sapiens) (UniProt Q13285); experiment: inverse agonism at SF1 nuclear receptor – cell-based, luminescence, high throughput, counter-screen for LRH-1 inverse agonist project (AID 651614; in the data active = inhibition above about 44%;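 note: cells cotransfected with StAR promoter reporter and SF1 expression vector; 0% = vehicle on cells with receptor and 100% = vehicle on cells lacking receptor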); details: cell-based SF1 luciferase reporter, at 3.6 µM, active compounds read high
Steroidogenic factor 1 (Homo sapiens), sequence (Q13285 whole entry, looked up, the tested form may be a part): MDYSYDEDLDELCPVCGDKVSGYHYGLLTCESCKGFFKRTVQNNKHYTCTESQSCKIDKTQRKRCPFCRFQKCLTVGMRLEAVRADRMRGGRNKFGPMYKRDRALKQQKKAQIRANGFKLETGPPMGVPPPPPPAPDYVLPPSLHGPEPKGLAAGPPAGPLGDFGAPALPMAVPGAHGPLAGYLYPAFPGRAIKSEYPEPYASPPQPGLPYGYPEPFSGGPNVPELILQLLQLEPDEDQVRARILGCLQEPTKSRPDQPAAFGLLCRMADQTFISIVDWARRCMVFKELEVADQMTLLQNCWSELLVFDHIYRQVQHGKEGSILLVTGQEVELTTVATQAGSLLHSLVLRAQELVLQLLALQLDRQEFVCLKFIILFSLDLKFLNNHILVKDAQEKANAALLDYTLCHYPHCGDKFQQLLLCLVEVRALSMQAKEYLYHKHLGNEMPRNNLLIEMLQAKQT

[4] = compounds suppressing VP16-driven luciferase signal – cell-based, luminescence, high throughput, counter-screen for LRH-1 inverse agonist project (AID 651615; in the data active = inhibition above about 33%); details: Gal4-VP16 luciferase reporter cells, at 3.6 µM, active compounds read high

SMILES	inhibition [1]	inhibition [2]	inhibition [3]	inhibition [4]
O=C(NNc1ccc([N+](=O)[O-])cc1[N+](=O)[O-])c1ccco1	12.4%	57.6% (active)	60% (active)	3.35%
CCOC(=O)c1ccc(N=Cc2cnc(N)nc2N)cc1	-7.89%	-2.86%	7.7%	3.32%
O=C(NCc1ccc2c(c1)OCO2)c1nn(-c2ccccc2)c(=O)c2ccccc12	4.72%	52.2% (active)	53.3% (active)	-2.13%
CC1(C)CC(=O)C=C(c2ccc3ncccc3c2)C1	13.7%	52.2% (active)	52.9% (active)	14.3%
C/C(=N\Nc1nc(C)c(C)s1)c1ccc([N+](=O)[O-])cc1	-12.6%	49.1% (active)	47.8% (active)	-2.81%
CCN(CC)S(=O)(=O)c1cc(NC(=O)CCCOc2ccc(C(C)=O)cc2)ccc1C	2.6%	42.6% (active)	19.8%	21.1%
Cc1c(C)c2ccc(OCC(=O)N3CC[C@@]4(O)CCCC[C@H]4C3)cc2oc1=O	14.5%	39%	25.6%	-3.1%
CC(=O)Nc1ccc(-c2ccnc3c2CC(C(=O)NCc2ccco2)O3)cc1 (configuration not stated)	48.1% (active)	42.6% (active)	44.6% (active)	24.2%
CC(C)NC(=O)CN1CCN(C(=O)CCl)CC1	1.19%	52.8% (active)	27.2%	7.31%
CC(=O)N1CCN(c2ccc(NC(=O)c3cccc([N+](=O)[O-])c3)cc2)CC1	-1.56%	53.6% (active)	49.6% (active)	-19.9%
CC(=O)N1CCN(c2ccc(NCc3ccc(C)cc3)cc2)CC1	1.04%	34.2%	33.7%	1.11%
CCNc1cc(N2CCCC2)ccc1[N+](=O)[O-]	10.6%	40.2%	44% (active)	-8.79%
CSc1ccc(CNc2cccc3ccccc23)cc1	3.79%	35.3%	24.7%	-39.8%
COc1ccc(OC)c(C2NC(=O)c3sc(=S)n(-c4ccccc4)c3N2)c1 (configuration not stated)	10.5%	53.5% (active)	45.4% (active)	-4.35%
CCCc1cc(=O)oc2c(C)c(OCC(=O)NCCCn3ccnc3)ccc12	-1.87%	47.8% (active)	35.9%	-19.5%
Cc1ccc(CNC(=O)c2ccc([N+](=O)[O-])o2)cc1	16.4%	57% (active)	60.8% (active)	-5.02%
CC1(C)CC2CC(C)(CN2S(=O)(=O)c2ccc(C(=O)Nc3cccc(S(=O)(=O)N4CCOCC4)c3)cc2)C1 (configuration not stated)	13%	59% (active)	56.4% (active)	56% (active)
CCC(=O)N1CCN(c2ccc(Cl)cc2NC(=O)c2ccc([N+](=O)[O-])o2)CC1	22.8%	64.7% (active)	61.9% (active)	4.86%
COc1ccccc1N1CCN(C(=O)CSc2nc3ccccc3o2)CC1	-10.2%	30.2%	35.1%	-19.8%
CCOc1ccc(CCNC(=O)COC(=O)CCC(=O)c2cccs2)cc1OCC	-0.72%	45.3% (active)	51% (active)	-6.57%
CC(C)(C)c1ccc(C(=O)Nc2ccc(C(=O)NCc3cccnc3)cc2)cc1	82.1% (active)	90.4% (active)	93.2% (active)	61% (active)
Cc1no[n+]([O-])c1COc1ccc(/C=N/n2nnnc2N)cc1	-1.3%	51.9% (active)	48.4% (active)	0.06%

SMILES	inhibition [1]	inhibition [2]	inhibition [3]	inhibition [4]
N#CCSc1ccccc1NC(=O)CN1C(=O)C2CC=CCC2C1=O (configuration not stated)	10.9%	58.1% (active)	60.2% (active)	-7.26%
COc1ccc(-c2nc(C(N)=O)c3[nH]c(=O)n(-c4cccc(Cl)c4)c3n2)cc1OC	20.8%	57.3% (active)	56.5% (active)	-5.48%
CC(=O)Nc1cc(-c2ccc(S(C)(=O)=O)cc2)cn2c(-c3ccc(F)cc3)cnc12	17.4%	53.4% (active)	33.3%	-7.42%
COc1ccc(NC(=O)Cn2nnc(C(=O)Nc3ccccc3C)c2N)cc1	5.36%	41.4% (active)	37.6%	9.36%
O=C(CSc1ncn[nH]1)Nc1ccc(Cl)c(Cl)c1	18.4%	45.2% (active)	39%	20.6%
CCOc1ccc(NC(=O)COC(=O)CC2CCCCC2)cc1	9.8%	44.4% (active)	44.8% (active)	-6.37%
CCCCOc1ccc(Br)cc1CSC(=N)N	16.4%	103% (active)	62.3% (active)	83.2% (active)
CCCc1cc(=O)oc2cc(OCC(=O)NC3CC(C)(C)NC(C)(C)C3)ccc12	-0.91%	53% (active)	45.7% (active)	2.6%
N#Cc1ccccc1NC(=O)c1ccccc1OCC(=O)Nc1ccc2c(c1)oc1ccccc12	13.3%	33.9%	23.9%	4.76%
O=C1CC(c2cccc([N+](=O)[O-])c2)c2ccc3ccccc3c2N1 (configuration not stated)	11.8%	40.8%	39.5%	9.31%
COc1cccc(C(=O)COc2cccc(NC(=O)c3cccc([N+](=O)[O-])c3)c2)c1	14.4%	62.4% (active)	59.3% (active)	2.28%
CC[n+]1c(/C=C/c2ccc(N(C)C)cc2)ccc2ccccc21	71.9% (active)	103% (active)	86.6% (active)	85% (active)
O=C(Nc1ccc2oc(-c3cccnc3)nc2c1)c1ccc([N+](=O)[O-])o1	8.01%	58.1% (active)	62.5% (active)	-5.53%
N#Cc1ccc(NC(=O)COc2ccc(-n3cnnn3)cc2)cc1	11.7%	38.2%	35.9%	-2.83%
CCN1C(=O)c2cccc3c(NC(=O)c4ccc(S(=O)(=O)N5CCOCC5)cc4)ccc1c23	40.3% (active)	62% (active)	62.7% (active)	-60.9%
CCS(=O)(=O)Nc1cccc(-c2ccc3nnc(-c4cccnc4)n3n2)c1	21.7%	52.1% (active)	49.5% (active)	-31.6%
CC(C)c1ccc(NC(=O)CSc2nc(=O)[nH]c3c2CCCC3)cc1	16.1%	58.5% (active)	47.3% (active)	-10.5%
COc1ccc(/C=N/NC(=O)c2ccc(NC(=O)c3cccc([N+](=O)[O-])c3)cc2)c(OC)c1	13.1%	53.6% (active)	46.5% (active)	2.35%
O=C(COC(=O)c1ccc[n+]([O-])c1)Nc1ccc([N+](=O)[O-])cc1Cl	17.6%	59.4% (active)	56.2% (active)	1.26%
CCN(Cc1ccccc1)c1ccc(/C=N/NS(=O)(=O)c2ccc(C)c([N+](=O)[O-])c2)cc1	10.9%	40.7%	61.3% (active)	9.15%
CCCOc1ccc2oc(=O)c3c(c2c1)CCCN3C(=O)CN1CCN(c2ncccn2)CC1	6.16%	53.4% (active)	55.7% (active)	-7.99%
